Assay results from PubChem BioAssay (NCATS).
Records with an inconclusive call do not appear. A number with no mark means an inactive call. Active and inactive are the calls of the source. Calls come from the whole dose curve; as a rule, active = well fitted cell-killing curve with a large enough effect; inconclusive = small, poorly fitted or top-dose-only effect, or effect the other way; inactive = flat fitted curve, though single readings scatter.

system: OV90; experiment: Primary qHTS to identify gynecologic anti-cancer compounds using libraries of approved drugs and bioactive compounds (AID 1345084); settings: Gynecologic cancer cell panel viability, ATPlite luminescence, 48 h; series mostly up to 57.5 µM; activity change, negative = cytotoxicity: at the top concentration; note: nearly all actives have a fitted effect of over 55% in size
Method in brief: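 Luminescence from the ATPlite ATP-monitoring reagent indicates viable cell number; lower signal means cytotoxicity. Cells received compound 16 h after seeding and were exposed for 48 h across five concentrations.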
% is set by controls: 0 for no effect and ±100 for the full control effect; potency is the fitted concentration of half-maximal effect.

Row | Compound | activity change, negative = cytotoxicity | Potency
1 | CC1(C)C[C@H](O)C[C@@]2(C)[C@H]1[C@H](O)C=C1COC(=O)[C@@]12O | -10.7% | 
2 | CC(=O)OC12CC(C)C(OC(=O)c3ccccc3)C1/C=C(/C)C(OC(=O)c1ccccc1)CC(=O)C(C)(C)/C=C/C(C)C2=O (stereo unspecified) | -25.2% [at 25.3 µM] | 
3 | C/C=C(\C)C(=O)OC[C@H]1O[C@@H](O[C@H]2[C@@H](O[C@H]3O[C@H](COC(=O)/C(C)=C/C)[C@@H](O)[C@H](O)[C@H]3O[C@@H]3O[C@H](CO)[C@@H](O)[C@H](OC(=O)/C(C)=C/C)[C@H]3O)O[C@H](COC(=O)/C(C)=C/C)[C@@H](O)[C@@H]2O)[C@H](O)[C@@H](O)[C@@H]1O | -2.51% [at 11.6 µM] | 
4 | COc1ccc(C(=O)OC2C3C=COC(OC4OC(CO)C(O)C(O)C4O)C3C3(CO)OC23)cc1OC (stereo unspecified) | -2.53% [at 25.3 µM] | 
5 | N#Cc1cccc(-c2nc(-c3cccnc3)no2)c1 | -0.142% [at 25.3 µM] | 
6 | Cc1oc2nc3c(c(NC(=O)CN4CCCC4=O)c2c1C)CCCC3 | 3.7% | 
7 | O=C(/C=C/c1ccc(O)c(O)c1)OC[C@H]1O[C@@H](OC2CCCCC2O)[C@H](O)[C@@H](O)[C@@H]1O (stereo partly specified) | -1.31% [at 25.3 µM] | 
8 | Cc1cccc(-c2nn3c(c2-c2ccnc4ccc(C(N)=O)cc24)CCC3)n1 | 4.51% | 
9 | NC1=NC2(c3cc(NC(=O)c4ccc(F)cn4)ccc3F)COCC2CS1 (stereo unspecified) | -5.58% | 
10 | CC(CNS(=O)(=O)C(C)C)c1ccc(-c2ccc(C#N)cc2)cc1 (stereo unspecified) |  | 10 µM (active)
11 | COC1CC(O[C@H]2CC[C@@]3(C)C(=CC[C@]4(O)C3[C@H](O)[C@@H](O)[C@]3(C)[C@@H]([C@H](C)O)CC[C@@]34O)C2)OC(C)C1OC1CC(OC)C(OC2CC(OC)C(OC3OC(C)C(OC4OC(CO)C(O)C(O)C4O)C(OC)C3O)C(C)O2)C(C)O1 (stereo partly specified) | -7.88% [at 11.6 µM] | 
